# Measured values: PubChem BioAssay AID463173 (ICCB-Longwood Screening Facility, Harvard Medical School, 2010)
# The whole screen tested about 52,000 compounds, of which about 4,300 (8.3%) were called active. The full list was thinned out, with actives kept by preference. Values without a mark were called inactive. Rule as the data show it: active = survival mostly below about 52% (no sharp cut-off); inactive = mostly above about 56%.
# System: DeltatarO mutant
# Assay: S. aureus survival, RN4220 and DeltatarO strains – OD600, teichoic acid synthesis inhibitors, primary screen (AID 463173)
# Conditions: S. aureus RN4220 wild type/DeltatarO growth, OD600, 18 h, active compounds read low, screened at 18.75 µg/mL (by protocol)
row,Compound,survival
1,CC(Cc1ccccc1)N=C1NS(=O)(=O)c2ccccc21 (stereo not drawn),81%
2,O=C(Nc1ccccc1C(=O)N1CCOCC1)C1COc2ccccc2O1 (stereo not drawn),95%
3,COc1ccc(CCNC(=O)CCCn2c(=O)c3ccccc3n(Cc3cccc(Cl)c3)c2=O)cc1OC,72%
4,O=c1c2ccccc2nc(-c2ccc(Cl)cc2)n1CCCOc1ccccc1F,57%
5,O=C(NCCc1ccccc1)C1CCN(Cc2cc3ccccc3n2Cc2ccccc2)CC1,79%
6,Cc1cccc(NC(=O)C2CCC(CNS(=O)(=O)c3ccc(Br)s3)CC2)c1 (stereo not drawn),52% (active)
7,Cc1ccc(CN(C(=O)c2ccc(OCC(C)C)cc2)c2ccccn2)o1,104%
8,Cc1ccc(Cn2c(SCc3ccc(C(=O)N4CCCCCC4)cc3)nc3ccncc32)cc1,71%
9,CCOC(=O)c1c(C)oc2nc(C)nc(NCc3cccc(OC)c3)c12,72%
10,O=C(Nc1ccc(F)cc1Cl)c1cnc(N2CCOCC2)c2ccccc12,104%
11,CCOc1cc(C(=O)Nc2ccc3oc(-c4ccc(CC)cc4)nc3c2)cc(OCC)c1OCC,41% (active)
12,CCc1cccc(NC(=O)Cn2c(=O)n(-c3ccccc3C)c(=O)c3c2c2cc(C)ccc2n3C)c1,85%
13,CCOc1ccc(NC(=O)c2ccc(NC(=O)N3CCSc4ncccc43)cc2)cc1,76%
14,O=C(CCCCCn1c(=O)c2sccc2n(CC(=O)Nc2cccc(Cl)c2)c1=O)NCc1ccc2c(c1)OCO2,57%
15,CCCC1=Nc2cc(C(=O)NC3CCCCC3)ccc2Sc2ccc(C)cc21,94%
16,CCOc1cc(C2C(C(=O)OC)=C(C)NC3=C2C(=O)c2ccccc23)cc(Cl)c1O (stereo not drawn),29% (active)
17,CCC(C)NC(=O)c1ccc2nc(Cc3ccc(OC)cc3)oc2c1 (stereo not drawn),76%
18,CC(C(=O)O)N1CCCCC1 (stereo not drawn),79%
19,COc1cccc(CNC(=O)Cn2c(SCC(=O)Nc3ccc(F)cc3)nc3ccccc32)c1,8% (active)
20,CCOc1ccc(NC(=O)C2CC(=O)N(c3ccc(C(C)C)cc3)C2)cc1 (stereo not drawn),91%
21,CCSc1nc2ccccc2c(OCc2ccccc2Cl)c1C(=O)OC,64%
22,CN1CCN(CC(=O)NCCc2ccc(F)cc2)CC1,83%
23,COC(=O)c1cc(-c2ccc(OC)c(OC)c2)nc2ccccc12,72%
24,CC(=O)c1ccc(-n2c(CCC(=O)O)ccc2-c2cccs2)cc1,65%

row,Compound,survival
1,Cc1cc(SCC(=O)Nc2ccc(Cl)cc2)nc2ccccc12,65%
2,COc1cc(CNCCSc2nnnn2C)ccc1OCc1ccccc1C,56%
3,COc1ccc(-c2nc3ccccc3s2)cc1NC(=O)c1ccc(F)cc1,137%
4,CC(=O)NC1(c2ccccc2)CCN(Cc2nnnn2C(C)(C)C)CC1,91%
5,Cc1ccc(-c2cnc(NC(=O)CCC(=O)N3CCCCC3)n2C)cc1,91%
6,COc1ccc(CC(=O)Nc2cc(-c3cn4cccnc4n3)ccc2OC)cc1,91%
7,COc1cccc(CNC(=O)CCc2nc(-c3ccc(C)cc3)no2)c1,145%
8,CCc1ccc(CSc2nc(-c3ccccc3F)nc3c2Cc2c(CO)cnc(C)c2O3)cc1,61%
9,Cc1cccn2c(=O)c(C(=O)N3CCN(c4ccccc4)CC3)cnc12,49%
10,COc1ccccc1-c1noc(-c2ccc(N(C)Cc3ccccc3)c([N+](=O)[O-])c2)n1,36% (active)
11,CCN(C(=O)c1cn(CC(C)C)c(=O)c2cc(OC)c(OC)cc12)c1cc(OC)ccc1OC,55%
12,COc1ccc(OC)c(C2Nc3c(C)cc(C)cc3-c3cc(C)nn32)c1 (stereo not drawn),-3% (active)
13,COc1cccc(C(=O)N2CCC(c3nc4ccccc4s3)CC2)c1,70%
14,Cc1ccccc1CSc1cn(CC(=O)N2CCCC2)c2ccccc12,58%
15,COC(=O)c1ccccc1NC(=O)c1nc(SCc2ccccc2C)ncc1Cl,79%
16,CSc1ccc(NC(=O)N2C3CCC2CC(O)(c2cccnc2)C3)cc1 (stereo not drawn),79%
17,CCCOc1ccc(-c2cc(C(F)(F)F)c(C#N)c(SCCC(=O)O)n2)cc1,29% (active)
18,COc1ccc(Cn2c(CCC(=O)Nc3cccc(OC)c3)nc3cccnc32)cc1,68%
19,CCC1CCCCN1C(=O)Cn1c(=O)n(CCCCCC(=O)NCc2ccc(F)cc2)c(=O)c2sccc21 (stereo not drawn),170%
20,O=C(c1cc2nc(-c3ccccc3)cc(C(F)(F)F)n2n1)N1CCCC1,78%
21,CCOc1ccc(Nc2nc(N)c(C(=O)c3ccccc3Cl)s2)cc1,0% (active)
22,O=C1COc2cc(S(=O)(=O)CCC(=O)N3CCN(c4cccc(Cl)c4)CC3)c(Cl)cc2N1,66%
23,CCn1c(C(=O)N2CCC(C(=O)NCCc3ccc(C)cc3)CC2)cc2sccc21,58%
24,CCCC(=O)c1ccc(OC(=O)c2c(-c3ccccc3Cl)noc2C)cc1,102%
